TTR transcr act: TTR transcription activators in neuroblastoma reporter cells, primary screen, cell-based, luminescence, SH-SY5Y, TTR promoter Gaussia luciferase | 100% = recombinant luciferase protein wells | activation, % at 16.7 µM | 92,000 tested, 1.3% active | AID 1117267, 2014;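 active = activation above the mean of all tested compounds plus 3 SD, cut at about 9.5% in these data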;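 also: cells exposed to compounds for one day before reading; 0% = median of all test compound wells on the plate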
HuH7 TTR inh: TTR promoter reporter inhibitors in hepatoma cells, counter-screen for TTR transcription activator project, cell-based, luminescence, HuH7 hepatoma; AID 1117279, 2014; shares compounds with TTR transcr act; inhibition, % at 16.7 µM; HuH7 TTR promoter-Gaussia luciferase reporter; 1,100 tested, 4% active;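 active = average inhibition above the solvent-only control wells' mean plus 3 SD, cut at about 15% in these data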;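 also: 0% = cells with DMSO only and 100% = cells with inhibitor control FD; inhibitors lower well luminescence so higher value means more inhibition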
TTR act confirm: TTR transcription activators, retest, confirmation, cell-based, luminescence, SH-SY5Y, triplicate; shares compounds with TTR transcr act; SHSY5Y TTR promoter Gaussia luciferase; 100% = purified Lucia enzyme wells, no cells; activation, % at 16.7 µM; 1,100 tested, under 10 active; AID 1117280, 2014;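 active = mean activation above a set limit taken from the earlier primary screen, cut at about 11% in these data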;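 also: 0% = DMSO-treated cells and 100% = recombinant Lucia luciferase without cells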
* hit, by the source's call. The full list was thinned out, with hits kept by preference.

Results for Cc1ccc(N2C(=O)C3CCCN3C2=S)cc1C (stereo unspecified) ?
TTR transcr act: 20*; HuH7 TTR inh: -9; TTR act confirm: 0

What do the screens show for `COc1cc(SC)ccc1C(=O)NCc1ccc(C)cc1`?
TTR transcr act: -2

How did COc1ccc(CN2C(=O)[C@@](O)(c3cccn3C)c3cc(Br)ccc32)cc1 do in these assays?
TTR transcr act: -2

What do the screens show for `S=c1[nH]nc(CSc2nc3ccccc3s2)o1`?
TTR transcr act: 14*; HuH7 TTR inh: -10; TTR act confirm: -1

How did O=C(NCCc1ccccc1)OCc1cn(-c2cccc(C(F)(F)F)c2)nn1 do in these assays?
TTR transcr act: 4

What do the screens show for `O=S1(=O)CCSC[C@@H](CNCc2ccco2)N1`?
TTR transcr act: -1

How did CS/C(=C\[N+](=O)[O-])Nc1ccc(OC(F)(F)F)cc1 do in these assays?
TTR transcr act: -2

How did CC1(C)O[C@H]2CC(=O)OC[C@]23[C@H]2CC[C@@]4(C)[C@H](c5ccoc5)OC(=O)[C@H]5O[C@]54[C@]2(C)[C@@H](O)C[C@@H]13 do in these assays?
TTR transcr act: -2

What do the screens show for `S=C(Nc1ccc(Cl)c(Cl)c1)Nc1nnc(-c2ccncc2)s1`?
TTR transcr act: 1

Results for COc1ccc([C@H]2N[C@]3(CCCN(Cc4cccn4C)C3=O)[C@H]3C(=O)N(C)C(=O)[C@@H]23)cc1 ?
TTR transcr act: 0

How did CCC[C@H]1[C@@H](NCc2cccs2)CC[C@@]23CCCN2C(=O)CCC[C@@H]13 do in these assays?
TTR transcr act: 2

Results for COc1ccc2c(c1)N=C(c1[nH]c3ccccc3c1CCN1C(=O)c3ccccc3C1=O)[C@]2(O)CCN1C(=O)c2ccccc2C1=O ?
TTR transcr act: -1

What do the screens show for `Cn1nnnc1Sc1ncnc2scc(-c3cnc(N)nc3)c12`?
TTR transcr act: 0

How did CN1C(=O)C(c2cn(C)c3ccccc23)(c2cn(C)c3ccccc23)c2cc(Br)ccc21 do in these assays?
TTR transcr act: 0

How did O=C(N/N=C/C=C\c1ccco1)c1ccccn1 do in these assays?
TTR transcr act: -1

What do the screens show for `C[C@H]1[C@@H](NCc2cccs2)CC[C@@]23CCCN2C(=O)CCC[C@@H]13`?
TTR transcr act: 1

What do the screens show for `CCOC(=O)[C@]12CCCC=C1N(Cc1ccc(OC)cc1)C(=O)[C@@H]2CC(=O)NCc1cccc(C(F)(F)F)c1`?
TTR transcr act: -1

What do the screens show for `Cc1ccc(SCc2cc(-c3ccc(Cl)cc3)on2)cc1`?
TTR transcr act: 1

What do the screens show for `C=CCN(C(=O)[C@@H](C1CC1)[C@@H](O)c1ccc2ccccc2c1)c1ccccc1`?
TTR transcr act: -2

Results for CCOc1ccc(N(C(C)=O)c2nc(C)cc(C)c2C#N)cc1 ?
TTR transcr act: 19*; HuH7 TTR inh: -6; TTR act confirm: 0

What do the screens show for `O=C1CCC[C@H]2Cc3nc4ccccc4cc3C[C@]23CCCN13`?
TTR transcr act: 2

Results for O=C(NC(=S)NC1CCSC1=O)c1cccs1 (stereo unspecified) ?
TTR transcr act: 4

Results for O=C(Nc1ccc(F)cc1)OCc1cn(Cc2ccc(F)c(F)c2)nn1 ?
TTR transcr act: -1

How did CCC[C@H]1[C@@H](NC(=O)c2ccc(Cl)cc2)CC[C@@]23CCCN2C(=O)CCC[C@@H]13 do in these assays?
TTR transcr act: 1

What do the screens show for `Cc1ccc(S(=O)(=O)N(C)C)cc1NC(=O)c1cccs1`?
TTR transcr act: 1

Results for O[C@H]1C[C@H](c2ccccc2)N(CC2CCCCC2)C[C@@H]1n1cc(-c2ccc(F)cc2)nn1 ?
TTR transcr act: 2

How did Cc1ccccc1-c1cc2c(c3c1ccn3C)C1CCC2O1 (stereo unspecified) do in these assays?
TTR transcr act: -1

What do the screens show for `Cc1ccc(-c2nc3ncccn3c2NC(=O)Nc2ccc(OC(F)(F)F)cc2)cc1`?
TTR transcr act: 4

How did C=CC[C@]1(O)C(=O)N(c2ccccc2)c2ccccc21 do in these assays?
TTR transcr act: -1

How did Cn1cccc1/C=N/NC(=O)C(O)c1ccccc1 (stereo unspecified) do in these assays?
TTR transcr act: 25*; HuH7 TTR inh: -13; TTR act confirm: 2

How did Cn1cnnc1SCC(=O)Nc1ccc(F)cc1F do in these assays?
TTR transcr act: 0

What do the screens show for `CN(CC(=O)Nc1ccccc1Br)C(=O)c1ccncc1`?
TTR transcr act: 0

What do the screens show for `Cc1cccc(S(=O)(=O)NC(=O)C2(C)CCN2C(=O)Cc2cc(F)ccc2F)c1` (stereo unspecified)?
TTR transcr act: -2

What do the screens show for `CCCCOc1ccc(C(=O)n2ccc3ccc(-c4ccc5ccn(Cc6ccccc6)c5c4)cc32)cc1`?
TTR transcr act: 0

Results for COc1ccc(OC)c(CN2C(=O)CSCC2(C)c2nnnn2C2CCCC2)c1 (stereo unspecified) ?
TTR transcr act: 6

How did Cc1ccc(Cn2cc(COC(=O)N3CCCC3)nn2)cc1 do in these assays?
TTR transcr act: 0

Results for COC(CNC(=O)[C@H](Cc1ccccc1)NCC(=O)NC1CCCCC1)OC ?
TTR transcr act: 0

What do the screens show for `COc1ccc(C=O)cc1-c1cc(C(C)=O)c2n(c1=O)CCC2`?
TTR transcr act: 0

Results for Cc1ccc(C(=O)OCC(=O)NC2CCCc3ccccc32)o1 (stereo unspecified) ?
TTR transcr act: 18*; HuH7 TTR inh: -9; TTR act confirm: 0

How did Cc1ccc(NCCC(=O)c2cccc([N+](=O)[O-])c2)c(C)c1 do in these assays?
TTR transcr act: 16*; HuH7 TTR inh: -2; TTR act confirm: 0

Results for COc1ccc2c(c1)OCC(O)(c1ccccc1)C2=O (stereo unspecified) ?
TTR transcr act: 38*; HuH7 TTR inh: -7; TTR act confirm: 2

What do the screens show for `O=C(NCCc1nc2ccccc2[nH]1)/C(=C/c1ccco1)NC(=O)c1ccccc1Br`?
TTR transcr act: -1

Results for C[C@H](c1ccccc1)N1C[C@@H](COCc2ccccc2)Oc2cccc(F)c2S1(=O)=O ?
TTR transcr act: 4

What do the screens show for `COc1ccc(-n2cc(COC(=O)NCCc3ccccc3)nn2)cc1`?
TTR transcr act: 11*; HuH7 TTR inh: -8; TTR act confirm: -1

What do the screens show for `COc1ccc(CN(C)CC(=O)NC(=O)Nc2ccccc2F)cc1`?
TTR transcr act: 11*; HuH7 TTR inh: -14; TTR act confirm: 0

Bioassay records (PubChem BioAssay)
